Experimental data published in PubChem BioAssay AID1063 (University of Pittsburgh Molecular Library Screening Center, 2008).
Where “and” joins values, the source holds several entries; their conditions need not be identical. Identical values can stand only once. The whole screen tested about 200,000 compounds, of which about 18,000 (9%) were called active. Cut-off read from the data, not from the text of the source: active = inhibition above about 50%; inactive = the rest. The full list was thinned out, with actives kept by preference. Where a structure was tested more than once in an assay, its records may differ in their call.

Test: Leishmania major promastigote growth inhibition, primary screen (AID 1063);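 note: promastigotes grown with compound for 44 hours at 28 °C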
Conditions: Leishmania major promastigotes, resazurin fluorescence viability; at 10 µM; stronger effect = higher value

| Compound | inhibition |
| --- | --- |
| COc1ccc(/C=C/C2=CC(C)(C)NC(=S)N2)c(OC)c1 | 1.29% (inactive) |
| N=c1c2c(-c3ccccc3)c(-c3ccccc3)oc2ncn1Cc1ccco1 | 33.3% (inactive) |
| Fc1ccc2nc(N3CCCCC3)sc2c1 | 2.6% (inactive) |
| CN(C)S(=O)(=O)c1cccc(NC(=O)COC(=O)c2cc(=O)[nH]c(=O)[nH]2)c1 | -5.88% (inactive) |
| N/C(=N/O)c1cccn1Cc1ccccc1[N+](=O)[O-] | -1.66% (inactive) |
| Cc1c(/C=N\NC(=O)c2cc3ccccc3o2)c2ccccc2n1C | 9.72% (inactive) |
| Cc1cc(C)c(OCCN2CC(C)OC(C)C2)c(Br)c1 (configuration not stated) | 88.1% (active) |
| COc1ccc(-c2csc(NC(=O)c3ccc(N4C(=O)CCC4=O)cc3)n2)cc1OC | 6.8% (inactive) |
| Oc1ccc(-c2nncn2-c2ccccc2)cc1 | -8.74% (inactive) |
| COCCCNC(=S)NCCNc1nc2cc(C)c(C)cc2cc1C#N | 19.8% (inactive) |
| O=C(COC(=O)c1ccccc1F)Nc1cc(S(=O)(=O)N2CCOCC2)ccc1N1CCCC1 | 5.17% (inactive) |
| COC(=O)c1c(NC(=O)CN2CCN(S(=O)(=O)c3ccccc3[N+](=O)[O-])CC2)sc2c1CCC(C)C2 (configuration not stated) | 76.2% (active) |
| Oc1ccc(Cl)cc1/C=N/c1nc2ccccc2[nH]1 | 63% (active) |
| COc1cc(CNCCN(C)C)ccc1OCc1c(F)cccc1Cl | 66.6% (active) |
| COc1cc(OC)c(C2=NOC(C(=O)Nc3c(C)n(C)n(-c4ccccc4)c3=O)C2)cc1Cl (configuration not stated) | -5.3% (inactive) |
| COc1ccc(/C(N)=N/OC(=O)Cc2ccccc2)cc1 | -6.43% (inactive) |
| CC(C)(C)c1ccc(/C=C/C(=O)NC2CCS(=O)(=O)C2)cc1 (configuration not stated) | 0.12% (inactive) |
| O=C(O)Cc1sc(-c2ccc(C(=O)O)cc2)nc1-c1ccccc1 | -1.45% (inactive) |
| COc1ccc(-n2c(O)c(C=NCC(c3ccco3)N3CCCC3)c3ccccc3c2=O)cc1OC (configuration not stated) | 2.68% (inactive) |
| Cc1cc(Cl)ccc1OCCCC(=O)NCc1ccccn1 | 5.49% (inactive) |
| Cc1ccc(C(=O)COC(=O)CCCC(=O)NC2CCCCC2)cc1[N+](=O)[O-] | 33.2% (inactive) |
| CCNS(=O)(=O)c1ccc(NC(=O)c2cncc(Br)c2)cc1 | 50.3% (active) |
| CCc1ccc(NC(=O)c2ccc(Cn3cc([N+](=O)[O-])cn3)cc2)cc1 | -3.55% (inactive) |
| CCOc1ccc(C(=O)Nc2nccs2)cc1[N+](=O)[O-] | 48.5% (inactive) |
| O=C(C(=O)N1CCc2ccccc2C1)c1c[nH]c2ccccc12 | 4.91% (inactive) |

| Compound | inhibition |
| --- | --- |
| O=C(O)Cc1ccc(NCc2ccccc2Cl)cc1 | -1.01% (inactive) |
| Cc1cc(C)cc(NC(=O)N2CCCCCCC2)c1 | 9.55% (inactive) |
| O=C(COc1ccccc1Cl)Nc1ccc(C(=O)c2ccc(C(=O)O)cc2)cc1 | 0.1% (inactive) |
| CN(C)c1ccc(/C=C2\NC(=S)N(Cc3ccccc3)C2=O)cc1 | 96.8% (active) |
| Cc1ccc(NC(=O)OCc2cncs2)cc1 | -5.83% (inactive) |
| COC(=O)C1=C(C)N(c2ccc(C)cc2)/C(=C/c2ccc(O)cc2)C1=O | 97.8% (active) |
| Fc1ccccc1N=C1Nc2cccc3cccc1c23 | 8.76% (inactive) |
| COc1ccccc1N1CCN(C(=O)c2cc(-c3ccc(Cl)c(Cl)c3)on2)CC1 | -6.68% (inactive) |
| COc1ccc(C(=O)COC(=O)c2nn(C)c(=O)c3ccccc23)c(OC)c1 | -4.39% (inactive) |
| Cc1ccc(NC(=O)Cn2c(=O)n(CCC(=O)NC3CCN(Cc4ccccc4)CC3)c(=O)c3ccccc32)cc1 | 0.09% (inactive) |
| O=[N+]([O-])c1ccccc1/C=N/n1c(COc2ccccc2)n[nH]c1=S | -4.75% (inactive) |
| C/C(=N\N)c1c(-c2ccccc2)c2cc(Br)ccc2[nH]c1=O | -1.92% (inactive) |
| CC(C)(C)NC(=O)c1ccc(Cn2cc(C(F)(F)F)ccc2=O)cc1 | -0.17% (inactive) |
| COCCCN(C(=S)Nc1c(C)cc(C)cc1C)C(C)c1ccncc1 (configuration not stated) | 1.38% (inactive) |
| Cc1ccc(S(=O)(=O)NCCC(c2ccccc2)c2ccccc2)cc1C(=O)O | -13.6% (inactive) |
| CNC(=O)/C(C#N)=C/c1c(F)cccc1Cl | 99.2% (active) |
| Cc1cccc(NC(=O)/C(=C\c2ccco2)NC(=O)c2ccccc2)c1 | 3.51% (inactive) |
| COc1ccc(NS(=O)(=O)c2cc(NC(=O)C3CCCCC3)ccc2N2CCOCC2)cc1 | 16.6% (inactive) |
| COc1ccc(CC(=O)N/N=C(\C)c2ccccn2)cc1 | 75.9% (active) |
| CCOC(=O)N1CCN(C(=O)Cn2cnc3ccccc3c2=O)CC1 | -4.19% (inactive) |
| Cc1ccc2nc(C)cc(N/N=C/c3ccc(F)cc3)c2c1 | 7.72% (inactive) |
| CC(OC(=O)c1ccccc1N1C(=O)C2C3CCC(C3)C2C1=O)C(=O)c1ccccc1 (configuration not stated) | 32% (inactive) |
| CCOC(=O)N1CCN(C(=O)CSc2nc(C)nc3c2c(=O)n(C)c(=O)n3C)CC1 | 8.12% (inactive) |
| CCc1n[nH]c(=S)n1/N=C/c1c[nH]c2ccc(Br)cc12 | 11.7% (inactive) |
| CCC1CCc2c(sc(NC(C)=O)c2C#N)C1 (configuration not stated) | -3.49% (inactive) |

| Compound | inhibition |
| --- | --- |
| Cc1cc(NC(=O)/C=C/C(=O)N(c2ccccc2C)C(C(=O)NC2CCCC2)c2ccc(F)cc2)no1 (configuration not stated) | 71.3% (active) |
| COc1ccccc1NC(=O)CCSc1nnc(-c2ccc(O)cc2)o1 | -3.54% (inactive) |
| O=C(COC(=O)CNC(=O)c1ccccc1F)NCC(F)(F)F | -0.59% (inactive) |
| COc1ccccc1CNC(=O)COc1ccc(C)nc1[N+](=O)[O-] | 0.88% (inactive) |
| Cc1ccc(CC2CC(=O)N(c3nc(C)cc(C)n3)C2=O)cc1 (configuration not stated) | -5.05% (inactive) |
| Cc1ccc(COc2ccc(/C=N/NC(=O)CN3CCCCC3)cc2)cc1 | 5.55% (inactive) |
| COc1ccc(C(=O)C2CCCN(C(=O)c3cc4nc(C)cc(C)n4n3)C2)cc1F (configuration not stated) | 57.3% (active) |
| COc1ccc(OC)c2[nH]c(=O)c(CCNC(=O)C(=O)c3c[nH]c4ccccc34)cc12 | -6.77% (inactive) |
| CCc1ccc(N2CC(O)=C(c3nc4ccccc4c(=O)[nH]3)C2=N)cc1 | -1.01% (inactive) |
| CCOC(=O)Cc1csc(NC(=O)Nc2ccccc2)n1 | 0.22% (inactive) |
| O=C(CCC(=O)NNc1nc2ccccc2c2nc(-c3ccccc3)nn12)NCCCN1CCCC1=O | 1.2% (inactive) |
| O=C(CCCN1C(=O)/C(=C/c2ccccc2)SC1=S)Nc1ccc(O)cc1 | 56.3% (active) |
| O=[N+]([O-])c1ccc(N2CCN(CC(O)COc3ccccc3)CC2)cc1 (configuration not stated) | 32.1% (inactive) |
| CC(C)(C)NC(=O)NC(=O)COC(=O)C1(C)CC1(Cl)Cl (configuration not stated) | 0.27% (inactive) |
| Cc1ccsc1C(=O)N/N=C/c1ccc([N+](=O)[O-])cc1 | -8.42% (inactive) |
| COc1ccc(C2CC(c3cccs3)=NN2C(=O)CSc2nncs2)cc1OC (configuration not stated) | 8.19% (inactive) |
| Cc1nccc(-c2ccc(-n3c(C)ccc3C)cc2)n1 | 41.6% (inactive) |
| C=CCN(c1ccc(C(N)=O)cc1)S(C)(=O)=O | -6.04% (inactive) |
| CCOc1ccc(S(=O)(=O)N2CCCCCC2)c2ccccc12 | 14% (inactive) |
| O=[N+]([O-])c1ccc(C=Nc2ccc(Cl)cc2Cl)s1 | 100% (active) |
| N#Cc1c(NC(=O)C2CCCO2)sc2c1CCCCC2 (configuration not stated) | 0.81% (inactive) |
| CC1(C)CC(=O)c2cnc3nc4ccccc4n3c2C1 | 0.4% (inactive) |
| CCOC(=O)C1CCN(C(=O)C2(NC(=O)Nc3cccc(F)c3)CCCCC2)CC1 | -15.2% (inactive) |
| CC(=O)Nc1ccccc1OC(C)C(=O)N1CCC(C)CC1 (configuration not stated) | -5.19% (inactive) |
| O=C1/C(=C\c2ccccc2Cl)SC(=S)N1CCC(=O)N1CCCc2ccccc21 | 97.9% (active) |

| Compound | inhibition |
| --- | --- |
| C/C(CC(=O)N1CCN(C=O)CC1)=N\NC(=O)c1ccc(Br)cc1 | -4.54% (inactive) |
| CC(=O)C1C(c2ccc(Cl)cc2)c2c(n[nH]c2C)CC1(C)O (configuration not stated) | -0.37% (inactive) |
| CS(=O)(=O)Nc1cccc(C2=NN(S(=O)(=O)c3ccccc3)C(c3cccs3)C2)c1 (configuration not stated) | 90.1% (active) |
| Cc1ccnc(NS(=O)(=O)c2ccc(NC(=O)c3ccc(S(=O)(=O)N(C)C)cc3)cc2)n1 | -6.03% (inactive) |
| Cc1ccc(C2CC(c3cccc(NS(C)(=O)=O)c3)=NN2S(C)(=O)=O)cc1 (configuration not stated) | 10.8% (inactive) |
| Cc1ccnc(Nc2nc3ccccc3s2)n1 | 11.8% (inactive) |
| CC(C)(C)NC(=O)C(=O)NCc1ccncc1 | 77.7% (active) |
| CC(C)(c1ccccc1)c1ccc(OCCN)cc1 | 51.4% (active) |
| COc1ccc(C(c2nnnn2C2CCCCC2)N2CCN(c3ccccc3F)CC2)cc1 (configuration not stated) | 96.8% (active) |
| O=C(CNCc1ccco1)Nc1cc(S(=O)(=O)N2CCOCC2)ccc1N1CCCC1 | -1.86% (inactive) |
| COc1cccc(NC(=O)CN2CCN(c3nc(-c4cccc(OC)c4)cs3)CC2)c1 | 9.93% (inactive) |
| O=C(CCN1C(=O)c2ccccc2C1=O)Nc1cccc(F)c1 | 89.8% (active) |
| Cc1ccc(C)c(S(=O)(=O)N2CCN(CC(=O)Nc3ccc([N+](=O)[O-])cc3)CC2)c1 | 26.5% (inactive) |
| Cc1[nH]c2ccccc2c1CCN(Cc1cccs1)C(=S)NC(C)(C)C | -1.09% (inactive) |
| COc1ccc(CCN(C)C(=O)C2CCCN(Cc3ccc(OC)c(OC)c3)C2)cc1OC (configuration not stated) | -6.68% (inactive) and 55.5% (active) |
| CC12CN(NC(=O)c3ccc(Cl)cc3)C3(C#N)CC1CCC23C (configuration not stated) | 7.74% (inactive) |
| COc1cccc(NC(=O)c2ccc(S(=O)(=O)N(C)C)cc2)c1 | -7.02% (inactive) |
| CC(C)(C)n1nc2c(c1NC(=O)c1cc3ccccc3o1)CSC2 | 1.01% (inactive) |
| COc1ccc(CN(C)C(C)C(=O)NC2CCCc3ccccc32)cc1 (configuration not stated) | 10% (inactive) |
| COc1ccc(CCNS(=O)(=O)c2ccc(F)cc2)cc1OC | -4.28% (inactive) |
| CC(=O)OC(COc1ccc(F)cc1)Cn1cnc2ccccc21 (configuration not stated) | -0.28% (inactive) |
| O=C(CCc1ccccc1)NCc1cccnc1 | -1.64% (inactive) |
